# Source: PubChem BioAssay (NCI)
# Where “and” joins values, the source holds several entries; their conditions need not be identical. Equal values may be shown once. Compounds without any hit were thinned out: in the full panel of roughly 79,000, 15% have a hit. Where a structure was tested more than once in an assay, its records may differ in their call. Calls of active or inactive are those of the source. No stated cut-off is given here; in the data, active means growth inhibition above about 70%; inactive means the rest.
# Assay: NCI Yeast Anticancer Drug Screen. Data for the cln2 rad14 strain (AID 165);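 further: 0% = growth equal to vehicle treated cultures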
# Details: S. cerevisiae cln2 rad14 strain, at 50.0 µM (retest, dose inferred, filed as 5.0), stronger effect = higher value
# Outline: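 Yeast carrying cln2 and rad14 alterations (cell cycle control and DNA damage repair) were exposed to compounds. Growth inhibition was measured against vehicle-treated controls.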
row,Structure (SMILES),growth inhibition
1,O=C(c1ccc(Br)cc1)C1C(c2ccccc2)N1C1CCCCC1 (stereo not drawn),58% (inactive)
2,Cc1cccc2cc3ccccc3c[n+]12,73% (active)
3,Cc1ccc(P(=O)(c2ccc(C)cc2)c2ccc(C)cc2)cc1.Cc1ccc(P(=O)(c2ccc(C)cc2)c2ccc(C)cc2)cc1.[Cl][Sn]([Cl])([Cl])[Cl],8% (inactive)
4,c1ccc(P(CCP(c2ccccc2)c2ccccc2)CCP(c2ccccc2)c2ccccc2)cc1,84% (active)
5,O=[N+]([O-])c1cc2c([N+](=O)[O-])cccc2o1,99% (active)
6,O=C1CCC[N]1[Hg][N]1CCCC1=O,97% (active)
7,Oc1c(Cl)c(Cl)c(Cl)c(Cl)c1Cl.[Cu+2],99% (active)
8,ClCCN(CCCl)c1ccc(C=NCCCCN=Cc2ccc(N(CCCl)CCCl)cc2)cc1,82% (active)
9,CC(C(=O)C1CCCCC1)[n+]1ccccc1 (stereo not drawn),-2% (inactive)
10,CN(C)CC1CCCCC1=O (stereo not drawn),3% (inactive)
11,CSc1nncc(=O)[nH]1.[Hg],99% (active)
12,CNC(=O)N1CN(c2ccccc2)C2(CCN(CCCC(=O)c3ccc(F)cc3)CC2)C1=O,67% (inactive)
13,O=C(OCc1ccccc1)C(C(Cl)c1ccccc1)N(Cc1ccccc1)Cc1ccccc1 (stereo not drawn),53% (inactive)
14,O=C1C=C(Cl)C(=O)C=C1Cl,91% (active)
15,CC(=O)[O][Hg][c]1ccccc1N,99% (active)
16,CCOP(=O)(Cc1cccc2ccccc12)OCC,14% (inactive)
17,Nc1c(Cl)cccc1C(=O)O,-7% (inactive)
18,CC(=O)O[C@H]1CC[C@H]2[C@@H]3CCC4=CC(=O)CC[C@@H]4[C@H]3CC[C@]12C,39% (inactive)
19,C1CC[N-]CC1.CC(=N\O)/C(C)=N/O.CC(=N\O)/C(C)=N/O.OC1[CH-]CCCC1.[Co+2],28% (inactive)
20,c1ccc(C(C(=Nc2ccc(Cc3ccc(N=C(C(c4ccccc4)c4ccccc4)N4CC4)cc3)cc2)N2CC2)c2ccccc2)cc1,62% (inactive)

row,Structure (SMILES),growth inhibition
1,CCN(Cc1ccccc1)CC(O)c1ccc(Cl)c(Cl)c1 (stereo not drawn),99% (active)
2,CC(=O)OC1C(O)C(C)OC(OC2C(OC(=O)C3CCC4C(C3)OC3(CC(OC(=O)/C=C/c5ccccc5)C(C)CO3)C43CO3)OC(C)C(O)C2OC(C)=O)C1O (stereo not drawn),96% (active)
3,CCCCC(CC)CNP(=S)(NCC(CC)CCCC)NCC(CC)CCCC (stereo not drawn),20% (inactive)
4,Oc1c(-c2ccccc2)cc(-[n+]2c(-c3ccccc3)cc(-c3ccccc3)cc2-c2ccccc2)cc1-c1ccccc1,98% (active)
5,Cc1ccc([C@H]2N[C@@H]2c2ccccn2)cc1,-5% (inactive)
6,CC[CH2][Sn]([CH2]CC)([CH2]CC)[CH2]CCBr,98% (active)
7,O=[N+]([O-])c1cc(S(=O)(=O)F)ccc1S,90% (active)
8,CCCCN(CCCC)CCc1ccc(OC(=O)c2ccc(N)cc2)cc1,73% (active)
9,Cc1ccc(C(=O)OC(C(=O)O)C(OC(=O)c2ccc(C)cc2)C(=O)O)cc1 (stereo not drawn) (tested in a mixture with another compound),77% (active)
10,N#C[S-].[Ce+3].c1ccc(-c2ccccn2)nc1.c1ccc(-c2ccccn2)nc1.c1ccc(-c2ccccn2)nc1,93% (active)
11,Nc1nc(N)c(-c2ccc(Cl)c(Cl)c2)c(CCc2ccc(CNC(=O)c3ccc(S(=O)(=O)F)cc3)cc2)n1,88% (active)
12,CC1C2C=CC1C(c1c3ccc(=O)c(O)c-3oc3c(O)c(O)ccc13)C2C(=O)O (stereo not drawn),0% (inactive)
13,O=C(O)CN(CCN(CC(=O)O)CC(=O)O)CC(=O)O,49% (inactive)
14,O=S(=O)(F)c1ccc(Cl)cc1C[P+](c1ccccc1)(c1ccccc1)c1ccccc1,54% (inactive)
15,Oc1ccc2ccccc2c1O,30% (inactive)
16,COC1=[C]([Hg][Br])C(OC)OC1OC (stereo not drawn),98% (active)
17,Nc1nc(CCl)cs1,-8% (inactive)
18,CCC(C)N1CN(c2ccccc2)C2(CCN(CCCC3(c4ccc(F)cc4)OCCO3)CC2)C1=O (stereo not drawn),92% (active)
19,COc1ccc(NP(=S)(Nc2ccc(OC)cc2)c2ccccc2)cc1,51% (inactive)

# Same assay, conditions: S. cerevisiae cln2 rad14 strain, at 50.0 µM, stronger effect = higher value
row,Structure (SMILES),growth inhibition
1,O=C(c1ccc(Br)cc1)C1C(c2ccccc2)N1C1CCCCC1 (stereo not drawn),94.2% (active)
2,Cc1cccc2cc3ccccc3c[n+]12,62.2% (inactive)
3,Cc1ccc(P(=O)(c2ccc(C)cc2)c2ccc(C)cc2)cc1.Cc1ccc(P(=O)(c2ccc(C)cc2)c2ccc(C)cc2)cc1.[Cl][Sn]([Cl])([Cl])[Cl],4.1% (inactive)
4,c1ccc(P(CCP(c2ccccc2)c2ccccc2)CCP(c2ccccc2)c2ccccc2)cc1,5.95% (inactive)
5,O=[N+]([O-])c1cc2c([N+](=O)[O-])cccc2o1,97.3% (active)
6,O=C1CCC[N]1[Hg][N]1CCCC1=O,92% (active)
7,Oc1c(Cl)c(Cl)c(Cl)c(Cl)c1Cl.[Cu+2],92.8% (active)
8,ClCCN(CCCl)c1ccc(C=NCCCCN=Cc2ccc(N(CCCl)CCCl)cc2)cc1,88.6% (active)
9,CC(C(=O)C1CCCCC1)[n+]1ccccc1 (stereo not drawn),48.5% (inactive)
10,CN(C)CC1CCCCC1=O (stereo not drawn),59.5% (inactive) and 8.3% (inactive) and 0.7% (inactive)
11,CSc1nncc(=O)[nH]1.[Hg],99.2% (active)
12,CNC(=O)N1CN(c2ccccc2)C2(CCN(CCCC(=O)c3ccc(F)cc3)CC2)C1=O,70.3% (active)
13,O=C(OCc1ccccc1)C(C(Cl)c1ccccc1)N(Cc1ccccc1)Cc1ccccc1 (stereo not drawn),89.8% (active)
14,O=C1C=C(Cl)C(=O)C=C1Cl,86.7% (active)
15,CC(=O)[O][Hg][c]1ccccc1N,92% (active)
16,CCOP(=O)(Cc1cccc2ccccc12)OCC,2.1% (inactive)
17,Nc1c(Cl)cccc1C(=O)O,13.4% (inactive)
18,CC(=O)O[C@H]1CC[C@H]2[C@@H]3CCC4=CC(=O)CC[C@@H]4[C@H]3CC[C@]12C,14.8% (inactive)
19,C1CC[N-]CC1.CC(=N\O)/C(C)=N/O.CC(=N\O)/C(C)=N/O.OC1[CH-]CCCC1.[Co+2],76% (active)
20,c1ccc(C(C(=Nc2ccc(Cc3ccc(N=C(C(c4ccccc4)c4ccccc4)N4CC4)cc3)cc2)N2CC2)c2ccccc2)cc1,77.2% (active)

row,Structure (SMILES),growth inhibition
1,CCN(Cc1ccccc1)CC(O)c1ccc(Cl)c(Cl)c1 (stereo not drawn),-23.4% (inactive)
2,CC(=O)OC1C(O)C(C)OC(OC2C(OC(=O)C3CCC4C(C3)OC3(CC(OC(=O)/C=C/c5ccccc5)C(C)CO3)C43CO3)OC(C)C(O)C2OC(C)=O)C1O (stereo not drawn),90.1% (active)
3,CCCCC(CC)CNP(=S)(NCC(CC)CCCC)NCC(CC)CCCC (stereo not drawn),35.8% (inactive)
4,Oc1c(-c2ccccc2)cc(-[n+]2c(-c3ccccc3)cc(-c3ccccc3)cc2-c2ccccc2)cc1-c1ccccc1,89.8% (active)
5,Cc1ccc([C@H]2N[C@@H]2c2ccccn2)cc1,30.1% (inactive)
6,CC[CH2][Sn]([CH2]CC)([CH2]CC)[CH2]CCBr,99.3% (active)
7,O=[N+]([O-])c1cc(S(=O)(=O)F)ccc1S,86.7% (active)
8,CCCCN(CCCC)CCc1ccc(OC(=O)c2ccc(N)cc2)cc1,90.2% (active)
9,Cc1ccc(C(=O)OC(C(=O)O)C(OC(=O)c2ccc(C)cc2)C(=O)O)cc1 (stereo not drawn) (tested in a mixture with another compound),-1.75% (inactive) and 91.3% (active)
10,N#C[S-].[Ce+3].c1ccc(-c2ccccn2)nc1.c1ccc(-c2ccccn2)nc1.c1ccc(-c2ccccn2)nc1,91.5% (active)
11,Nc1nc(N)c(-c2ccc(Cl)c(Cl)c2)c(CCc2ccc(CNC(=O)c3ccc(S(=O)(=O)F)cc3)cc2)n1,74.6% (active)
12,CC1C2C=CC1C(c1c3ccc(=O)c(O)c-3oc3c(O)c(O)ccc13)C2C(=O)O (stereo not drawn),-35.2% (inactive)
13,O=C(O)CN(CCN(CC(=O)O)CC(=O)O)CC(=O)O,-14.9% (inactive) and -22.5% (inactive) and 17.4% (inactive)
14,O=S(=O)(F)c1ccc(Cl)cc1C[P+](c1ccccc1)(c1ccccc1)c1ccccc1,11.1% (inactive)
15,Oc1ccc2ccccc2c1O,34% (inactive)
16,COC1=[C]([Hg][Br])C(OC)OC1OC (stereo not drawn),98.8% (active)
17,Nc1nc(CCl)cs1,75.8% (active) and -22.8% (inactive)
18,CCC(C)N1CN(c2ccccc2)C2(CCN(CCCC3(c4ccc(F)cc4)OCCO3)CC2)C1=O (stereo not drawn),74.5% (active)
19,COc1ccc(NP(=S)(Nc2ccc(OC)cc2)c2ccccc2)cc1,68.2% (inactive)
